# Test results taken from PubChem BioAssay (NCI).
# This is part of a sample that, as a whole, favours compounds with a hit. Of some 83,000 tested, about 20% had one in any assay.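 Testing used 96-well plates and a 48-hour single-concentration exposure. Example: -40 means 40% of the starting cells died.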 Calls of active or inactive are those of the source. Rule for the calls: active = growth percent below 10; inactive = the rest.
# System: HL-60(TB) leukemia
# Test: NCI-60 one-dose screen, 48 h (100 = growth as untreated, 0 = no growth, -100 = all killed)
# Details: 10 µM unless noted
row,SMILES,growth
1,Cc1ccc(S(=O)(=O)c2ccccc2)cc1,12.8% (inactive)
2,COc1ccc(OC)c(/C=C2\Oc3cc(OCCN4CCCC4)ccc3C2=O)c1,69.2% (inactive)
3,CCCCCSB(SCCCCC)c1ccccc1,104% (inactive)
4,CCc1nnc(NC(=O)c2nnn(-c3ccccc3)c2-c2ccco2)s1,79.9% (inactive)
5,C/C=C(\C)C(C(=O)NC1CCCCC1)N(C(=O)C1CCc2cc(F)ccc2O1)c1ccc([N+](=O)[O-])cc1 (stereo not given),82.4% (inactive)
6,COc1ccc([N+](=O)[O-])c(/C=C/C(=O)c2ccccn2)c1,88.9% (inactive)
7,C#CCOc1cccc(Nc2ncnc3c(NC(=O)CCl)cccc23)c1,-59.1% (active)
8,CCOc1ccccc1C(=O)N1CCN(c2cc(Cl)cc(Cl)c2)CC1,-59% (active)
9,O=C(c1ccc(Nc2nccc(NCCCCNc3ccnc4cc(Cl)ccc34)n2)cc1)N1CCCCC1,-22.3% (active)
10,O=C(c1nc2ccccc2[nH]1)C1C(c2ccc(Cl)cc2)C2CC3CCCC[C@H]3N2[C@@]12C(=O)Nc1cc(Cl)ccc12 (stereo not given in full),23.8% (inactive)
11,CSc1nc2sc3c(c2c(=O)n1-c1ccc(C(C)C)cc1)CCC(=O)C3,6.88% (active)
12,Cn1cc(CC2CC(=O)N(c3ccccc3)C2=O)sc1=NC(=O)c1ccccc1 (stereo not given),114% (inactive)
13,Cc1n(Cc2ccc3ccccc3c2)cc[n+]1Cc1ccc2ccccc2c1,-38.1% (active)
14,CC(C)C(C(=O)CCN(C)C)c1ccc(Cl)cc1 (stereo not given),81.4% (inactive)
15,CC(=O)OC[C@H]1OC(Sc2sc(C(=O)c3ccc(Br)cc3)c(N)c2-c2nc3ccccc3s2)[C@H](OC(C)=O)[C@@H](OC(C)=O)[C@@H]1OC(C)=O (stereo not given in full),113% (inactive)
16,CC(C)(Sc1cc(C(C)(C)C)c(OC(=O)CCCC(=O)O)c(C(C)(C)C)c1)Sc1cc(C(C)(C)C)c(OC(=O)CCCC(=O)O)c(C(C)(C)C)c1,-22.6% (active)
17,COc1cc(C(=O)/C=C/c2c(C)n([O-])c3ccc(C)cc3[n+]2=O)cc(OC)c1OC,-42.6% (active)
18,COc1ccc(-c2cc(-c3ccc(Cl)cc3)nc(SCCCC(=O)NO)n2)cc1OC,-32.4% (active)
19,CCSC(SCC)c1ccc(Cl)cc1,116% (inactive)
20,N#Cc1c(N)n2c(nc1=Nc1ccc([N+](=O)[O-])cc1)sc1cc(Cl)ccc12,117% (inactive)

row,SMILES,growth
1,COC(=O)[C@]12CC[C@@H](C)[C@H](C)[C@@H]1C1=CC[C@@H]3[C@@]4(C)C(C#N)=CC(C)=C4CC[C@@]3(C)[C@]1(C)CC2,-19.3% (active)
2,[Cl-].[Rh+3].c1ccc(-c2ccnc3c2ccc2c(-c4ccccc4)ccnc23)cc1.c1ccc(-c2ccnc3c2ccc2c(-c4ccccc4)ccnc23)cc1.c1ccc(-c2ccnc3c2ccc2c(-c4ccccc4)ccnc23)cc1,99.9% (inactive)
3,COc1ccc(-c2cc(-c3ccc(Nc4nc(Nc5ccc(Cl)cc5)nc(Nc5ccc(Cl)cc5)n4)cc3)nc(N)c2C#N)cc1,28.3% (inactive)
4,CC1(C)CC[C@]2(CO)CC[C@]3(C)C(=CC[C@@H]4[C@@]5(C)CC[C@H](NCO)C(C)(C)[C@@H]5CC[C@]43C)[C@@H]2C1,-60.5% (active)
5,NC(=O)c1cccc(-n2ccc3cc(NC(=O)Nc4ccc(Cl)c(Cl)c4)ccc32)n1,102% (inactive)
6,COC(=O)CNC(=O)[C@]12CCC(C)(C)C[C@H]1C1=CC[C@@H]3[C@@]4(C)Cc5c([nH]c6ccccc56)C(C)(C)[C@@H]4CC[C@@]3(C)[C@]1(C)CC2,76.9% (inactive)
7,COc1cc2nc(SCc3cc(OC)c(OC)c(OC)c3)n(-c3ccccc3OC)c(=O)c2cc1OC,-16% (active)
8,Cc1c(C(=O)NCCC(=O)NO)sc2ncnc(Nc3ccc(NC(=O)Nc4cccc(C(F)(F)F)c4)cc3)c12,105% (inactive)
9,CCOC(=O)C1C(=O)C=C(c2cnccn2)CC1c1ccc(OC)c(OC)c1 (stereo not given),63.9% (inactive)
10,Cc1cccc2c1O/C(=C\c1ccc([N+](=O)[O-])o1)C2=O,-25.7% (active)
11,COc1cc(C(=O)c2cc(C)c3[nH]c4ccc(Cl)cc4c3c2C)cc(OC)c1OC,0.383% (active)
12,Cn1cc(-c2nnc(-c3cn(C)c4ncccc34)s2)c2ccccc21,27.8% (inactive)
13,CCCCC[C@H]1C/C=C2/C(=O)C(Cl)=C[C@@H]2C/C=C\CCCC(=O)O[C@@H](CCCCC)C/C=C2/C(=O)C(Cl)=C[C@@H]2C/C=C\CCCC(=O)O1,-19.1% (active)
14,CC(=O)c1c(OCC#N)ccc2c(C)cc(=O)oc12,81.6% (inactive)
15,Brc1ccc(-c2csc(Nc3ccccn3)n2)cc1,79.2% (inactive)
16,NC(=O)C1=C[C@H]2[C@H]3C=C[C@@]2(O)C(=O)O[C@@H]3O1,41.6% (inactive)
17,COc1cc(C(=O)NNC(=O)c2ccccc2C(=O)O)cc(OC)c1OC,5.84% (active)
18,O=C1CCCCN1c1ccc(C2=NCCCN2)cc1,70.7% (inactive)
19,O=[N+]([O-])CC(c1ccccc1F)c1c[nH]c2ccccc12 (stereo not given),51.1% (inactive)
20,C/C=C(/C(=O)NC(N)=O)C(C)C,91% (inactive)
